In the library only some 7.9% were active in any assay of this set; here they are far more common.
MARV entry inh: qHTS for inhibitors of binding or entry into cells for Marburg Virus; Marburg virus pseudotyped entry inhibition, cell reporter; Potency, µM (highest dose often 37.8 µM), inactives show top-dose activity change, negative = inhibition, most hits filed as inhibitors; hit rate 1.8% among 300,000; calls by dose curve; tested in HEK293 cells; also: potency is read from the fitted curve at half-maximal effect
HCV inhibitor: qHTS Assay for Inhibitors of Hepatitis C Virus (HCV). Potency, µM (series often up to 41.8 µM), for inactives: at the top dose activity change, negative = inhibition, actives largely listed as inhibitors. hit rate 3.4% among 340,000. AID 651820, 2012. Huh7.5.1 HCVcc-Cre infection, luciferase reporter, 44 h; active = well fitted inhibition curve with a large enough effect; inconclusive = small, poorly fitted or top-dose-only effect, or another doubt; inactive = no such curve, though single readings can be large or run the other way; also: potency is read from the fitted curve at half-maximal effect
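Reporter virus HCVcc-Cre (~0.5 moi) infects cells exposed to compound; seeding density 1,000 cells/well with 4 h settling beforehand. Luminescence, 15 sec read, taken 44 h post-infection following a 15 min RT substrate incubation.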
HCMV inh: qHTS Assay for inhibitors of the human cytomegalovirus (HCMV). HFF cells, HCMV-luciferase reporter, 72 h; stronger effect = lower value. activity change, negative = inhibition, % at 57.5 µM. hit rate 4.5% among 410,000. AID 1259415, 2018; in the data active = activity change below about -60%; inconclusive = no clear call, values can overlap the other calls; inactive = above about -39%
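After 16 h attachment at 37C, HFF cells received test compound and HCMV-luciferase (1 PFU/cell); reporter luminescence read 72 h later, data normalized against buffer-only and known inhibitor Salinomycin.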
Lassa entry inh: qHTS for Inhibitors of binding or entry into cells for Lassa Virus | Lassa virus pseudotype entry inhibition, cell reporter | Potency, µM (series often up to 37.9 µM), for the others: at the highest dose activity change, negative = inhibition, most hits filed as inhibitors | hit rate 1.2% among 300,000; calls by dose curve; tested in HEK293 cells; also: potency is read from the fitted curve at half-maximal effect; nearly all actives have a fitted effect of over 50% in size
FMDV antiviral: High Throughput Screening for Foot and Mouth Disease Virus Antivirals; FMDV antiviral cell-based qHTS; Potency, µM (top dose mostly 57.9 µM), for the others: top-dose activity change, negative = inhibition, usual class: inhibitors; hit rate 1.2% among 410,000; AID 1159524, 2015; calls by dose curve; tested in HEK293T cells; also: read-out not given here; potency is read from the fitted curve at half-maximal effect; nearly all actives have a fitted effect of over 45% in size
An asterisk follows results filed as active; [ ] = dose if it differs, or a comment. % is scaled to controls: 0 for no effect and ±100 for the full control effect.

`CCN(CC)c1ccc(NC2=C(Cl)C(=O)c3ccccc3C2=O)cc1` gave MARV entry inh 4µM*, HCV inhibitor inconclusive, Lassa entry inh 5.6µM* and FMDV antiviral inconclusive.
For CCN(CC)CCNc1ccnc2cc(Cl)ccc12 the results were MARV entry inh 2.9µM*, HCV inhibitor 5.6µM*, HCMV inh 0, Lassa entry inh -18% and FMDV antiviral -21%.
For Cc1cc(C)c(S(=O)(=O)N2CCN(C(=O)c3cc4ccccc4oc3=O)CC2)c(C)c1 the results were HCV inhibitor inconclusive, HCMV inh -102* and FMDV antiviral -26%.
Screening C=CCOC(=O)[C@H](O)[C@@H](O)C(=O)OCC=C returned MARV entry inh -3%[14.2 µM].
CCc1c(C)c2ccc(O)c(CN3CCCC3)c2oc1=O was read as MARV entry inh 11%[46.1 µM], HCV inhibitor -1%, HCMV inh 35, Lassa entry inh inconclusive and FMDV antiviral -3%.
COc1ccc(C(NC(=O)c2c(F)c(F)c(F)c(F)c2F)c2ccccc2)cc1 (stereo not drawn) was read as MARV entry inh inconclusive, HCV inhibitor inconclusive, HCMV inh 3, Lassa entry inh 22µM* and FMDV antiviral inconclusive.
For CCCCOc1ccc(C(=O)NCC2(c3ccc(OC)cc3)CCOCC2)cc1 the results were MARV entry inh inconclusive, HCV inhibitor -10%, HCMV inh -38, Lassa entry inh 2.8µM* and FMDV antiviral -18%.
Screening Cc1cnc(NC(=O)c2ccc(F)c(S(=O)(=O)N3CCOCC3)c2)s1 returned MARV entry inh -4%, HCV inhibitor inconclusive, HCMV inh -105*, Lassa entry inh 15% and FMDV antiviral -10%.
`COc1ccc(C(=O)N=c2sc3c(C)ccc(OC)c3n2C)cc1OC` gave HCV inhibitor 16µM*, HCMV inh 83 and FMDV antiviral 44%.
For COc1ccc(NC(=O)Nc2ccc(C)cc2OC(F)F)cc1OC the results were MARV entry inh -2%, HCV inhibitor 6.3µM*, HCMV inh -2, Lassa entry inh -24% and FMDV antiviral -15%.
CC(=O)[C@@]1(O)CC[C@H]2[C@@H]3C[C@H](C)C4=CC(=O)CC[C@]4(C)[C@H]3CC[C@@]21C was read as MARV entry inh -27%, HCV inhibitor inconclusive, HCMV inh inconclusive, Lassa entry inh inconclusive and FMDV antiviral 28µM*.
For O=C(Cc1ccc(-n2c(=O)c3sccc3n(CC(=O)Nc3ccccc3F)c2=O)cc1)NCc1ccco1 the results were HCV inhibitor 19%, HCMV inh -60* and FMDV antiviral 10%.
For O=C(CC1CCCCC1)N1CCC(c2nc(-c3ccc(S(=O)(=O)N4CCCC4)cc3)no2)CC1 the results were MARV entry inh inconclusive, HCV inhibitor inconclusive, HCMV inh -30, Lassa entry inh inconclusive and FMDV antiviral -11%.
For Nc1ccccc1C#Cc1cnccn1 the results were HCV inhibitor inconclusive, HCMV inh 26 and FMDV antiviral 24%.
Screening CCNC(=S)Nc1cccc([N+](=O)[O-])c1 returned MARV entry inh -10%, HCV inhibitor 5% and Lassa entry inh 7%.
CSc1ccc(NC(=O)Nc2cccn(Cc3ccccc3)c2=O)cc1 was read as MARV entry inh inconclusive, HCV inhibitor 3.5µM*, HCMV inh -84*, Lassa entry inh inconclusive and FMDV antiviral inconclusive.
Screening CCCCc1cc2c(cn1)=C(OC(=O)CCC(=O)OC)C(C)(OC(=O)CC)C(=O)C=2 (stereo not drawn) returned MARV entry inh 21%[14.2 µM] and Lassa entry inh inconclusive.
CC(O)(c1ccc(F)c(F)c1)c1nc(-c2cccc(F)c2)cs1 (stereo not drawn) was read as HCMV inh -7 and FMDV antiviral -18%.
For COc1ccc(CCC(=O)NC(C)C)cc1 the results were MARV entry inh inconclusive, HCV inhibitor -1%, HCMV inh -86*, Lassa entry inh 7% and FMDV antiviral -3%.
CN(Cc1ccccc1)c1nc(N)c([N+](=O)[O-])c(Nc2cccc(F)c2)n1 was read as MARV entry inh -6%, HCV inhibitor 11µM*, HCMV inh 44, Lassa entry inh -24% and FMDV antiviral -20%.
`O=C(N[C@@H](Cc1ccccc1)C(=O)CCl)OCc1ccccc1` gave MARV entry inh 16µM*, HCV inhibitor inconclusive, HCMV inh -90*, Lassa entry inh 3.3µM* and FMDV antiviral 32µM*.
O=C(NCC1Cc2cccc(-c3cncnc3)c2O1)C1CC1 (stereo not drawn) was read as FMDV antiviral -14%.
`CCOC(=O)c1c(C)n(-c2ccc(C)cc2)c2ccc(O)c(CN(C)C)c12` gave MARV entry inh inconclusive, HCV inhibitor -7%, HCMV inh -88*, Lassa entry inh inconclusive and FMDV antiviral -17%.
Screening Cc1c(-n2c(SCC(=O)NC(C)C(C)C)nc3ccccc3c2=O)c(=O)n(-c2ccccc2)n1C (stereo not drawn) returned MARV entry inh inconclusive, HCV inhibitor 11%, HCMV inh -27, Lassa entry inh 0%[46.1 µM] and FMDV antiviral -1%.
For CC(=O)c1c(C)[nH]c(C(=O)N2CCN(c3cc(Cl)ccc3C)CC2)c1C the results were MARV entry inh 7.3µM*, HCV inhibitor inconclusive, HCMV inh 13, Lassa entry inh 6.5µM* and FMDV antiviral inconclusive.
Screening CN(C)Cc1nc2ccccc2c(=O)n1Cc1nc(-c2cccc([N+](=O)[O-])c2)cs1 returned MARV entry inh 10%[46.1 µM], HCV inhibitor 11µM*, HCMV inh 44, Lassa entry inh inconclusive and FMDV antiviral -25%.
CN(Cc1ccccc1F)c1nc(-c2cccs2)nc2ccccc12 was read as MARV entry inh 3%, HCV inhibitor inconclusive, HCMV inh -60*, Lassa entry inh 0% and FMDV antiviral inconclusive.
`Cc1csc2nc(COC(=O)CNC(=O)c3ccc(F)cc3)cc(=O)n12` gave HCMV inh 15, Lassa entry inh 1%[46.1 µM] and FMDV antiviral -2%.
Screening Cc1ccc(Cl)cc1Nc1nn2c(=O)c3ccc(C(=O)NC(C)c4ccccc4)cc3nc2s1 (stereo not drawn) returned HCMV inh 2, Lassa entry inh -22%[46.1 µM] and FMDV antiviral -20%.
Screening COc1ccc(N2CC(NC(=O)COc3ccc(F)cc3)CC2=O)cc1OC (stereo not drawn) returned HCMV inh -25, Lassa entry inh 0%[46.1 µM] and FMDV antiviral -16%.
`O=C(CSc1cn(CCNC(=O)c2cccs2)c2ccccc12)NC1CCCCC1` gave MARV entry inh 4%, HCV inhibitor inconclusive, HCMV inh -13 and FMDV antiviral -29%.
